Shown are actives, neighbours in structure and some others; about 3.5% of the full set was active somewhere.
Anthrax LF inh2 = inhibitors of Bacillus anthracis lethal factor protease | 0.12% of 360,000 active | multiplex microsphere protease cleavage assay, LF | inhibition, % at 10 µM
3CLpro inhibitor = SARS-CoV 3CLpro protease inhibition | inhibition, % at 6 µM | 0.14% of 290,000 active | recombinant SARS-CoV 3CLpro, quenched FRET peptide cleavage | AID 1706; in the data active = inhibition above about 12%
BoNT-F LC inh = blocks Botulinum neurotoxin F light chain protease; Multiplex microsphere protease cleavage assay, flow cytometry; inhibition, % at 10 µM; 0.22% of 360,000 active; AID 588497; in the data active = inhibition above about 35%, passing the limit was not always enough; inconclusive = no clear call, values can overlap the other calls
BoNT-A LC inh2 = BoNT A light chain protease inhibition; inhibition, % at 10 µM; multiplex microsphere protease substrate cleavage, flow cytometry; 0.17% of 360,000 active; AID 588499
Bead autofluor = counter-screen for toxin protease inhibitors: compound fluorescence. compound autofluorescence counterscreen, microsphere flow cytometry; stronger effect = higher value. fluorescence intensity (no concentration beside the values). 3.1% of 360,000 active. AID 624483; in the data active = fluorescence intensity above about 16000; inconclusive = no clear call, values can overlap the other calls
Hits are given with their value; 0 = inactive; ? = inconclusive; - = no result given. Cut-off read from the data, not from the text of the source, unless noted: active = inhibition above about 30%; inconclusive = no clear call, values can overlap the other calls; inactive = below that.

SMILES	Anthrax LF inh2	3CLpro inhibitor	BoNT-F LC inh	BoNT-A LC inh2	Bead autofluor
CCCCC(=O)Nc1sc2c(c1C(=O)OCC)CCC(C=O)=C2Cl	0	0	0	?	21678
CC(C)(C)n1nc2c(c1NC(=O)Cc1cccc3ccccc13)CS(=O)(=O)C2	0	0	0	0	0
O=c1c(-c2ccc(O)cc2O)coc2cc(O)cc(O)c12	0	0	0	0	0
O=C(c1ccc(Cn2cc([N+](=O)[O-])cn2)o1)N1N=C(C(F)F)CC1(O)C(F)F (configuration not stated)	0	0	0	0	22404
Cc1cc2cc(CNC(=S)Nc3ccc(OC(F)F)cc3)ccc2n1C	0	0	0	66	0
O=C(CCCn1c(=S)[nH]c2cc3c(cc2c1=O)OCO3)N1CCN(c2ncccn2)CC1	0	0	0	?	20894
Cc1ccccc1CN1C(=O)/C(=C\c2ccc(C(=O)NCCN3CCOCC3)cc2)Sc2ccccc21	0	0	0	0	0
Cc1cc(C)n2c(SCC#N)nnc2n1	0	0	0	0	0
CCC(Sc1nc(C)cc(=O)[nH]1)C(=O)Nc1nc(-c2ccccc2)cs1 (configuration not stated)	0	0	0	0	22493
CN1CCN(C2=CC3=CC(=C(C#N)C#N)CCC3CC2)CC1 (configuration not stated)	0	0	0	0	17359
CN1C=CC2=C(C#N)C(N)C(C#N)(C#N)[C@H](c3ccccc3)[C@H]2C1 (some centres not stated)	0	0	0	0	16327
CCCc1nc(SCC(=O)c2ccc(OC)cc2)c2ccccc2n1	0	0	0	0	0
CCOc1ccccc1-n1c(N)c(C(N)=O)sc1=S	0	0	0	0	16402
CC(C)NC(=O)C1CCN(C(=O)c2cc3sccc3n2Cc2ccc(F)cc2)CC1	0	0	0	0	?
COc1ccccc1C1C(C#N)=C(N)Oc2cc(C)n(CCCn3ccnc3)c(=O)c21 (configuration not stated)	0	0	0	0	0
O=C(CCN1C(=O)C2CC=C(Cl)CC2C1=O)N1CCCCC1 (configuration not stated)	0	0	0	0	0
Cc1ccc(C)c(Cc2c(C)nc3c(C(=O)N4CCOCC4)cnn3c2C)c1	0	0	0	0	22707
Cc1cccc(OCC(=O)OCC(=O)N(CC(C)C)c2c(N)n(Cc3ccccc3)c(=O)[nH]c2=O)c1C	0	-	0	0	?
CN(C)S(=O)(=O)c1ccc(C(=O)NCCOc2ccc(F)cc2)cc1	0	0	0	0	24248
COc1ccc(-c2[nH]ncc2-c2cnn(-c3ccccc3)c2)c(O)c1	0	0	0	0	22408
Cc1c(Br)c([N+](=O)[O-])nn1C(C)C(=O)NCc1cccnc1 (configuration not stated)	0	0	0	0	20382
Cn1c(=O)c2cc(NC(=O)NCc3ccc(Cl)cc3Cl)ccc2n1Cc1ccccc1	0	-	0	0	0
Cn1cc(-c2nnnn2-c2cccc(C(F)(F)F)c2)c(C(F)(F)F)n1	0	0	0	0	24492
CCOC(=O)Cn1c2ccc(F)cc2c2nc(C)sc21	0	0	0	0	0
Cc1cc(NC(=O)CSc2nc3ccsc3c(=O)n2NC(=O)c2ccccc2)no1	0	0	0	0	0
SMILES	Anthrax LF inh2	3CLpro inhibitor	BoNT-F LC inh	BoNT-A LC inh2	Bead autofluor
O=[N+]([O-])c1c(NCCO)cc(N2CCN(Cc3ccc4c(c3)OCO4)CC2)c2nonc12	0	0	0	0	0
CCN(CC)S(=O)(=O)c1ccc(NC(=O)Nc2cccc(C(F)(F)F)c2)cc1	-	0	-	-	-
N#CCCN(Cc1cccnc1)C(=O)Nc1cccc(Cl)c1	0	0	0	0	0
Cc1nn(CCOc2ccccc2)c(=O)n1-c1ccccc1	0	0	0	0	22975
O=C1NC[C@@H](CCCCN2C[C@H](Cc3ccccc3)N(CCC3CCCCC3)C(=O)C2=O)N(CCc2ccc(O)cc2)C1=O	0	-	0	0	0
O=C(/C=C/c1cccc(Cl)c1)Nc1ccncc1	0	0	0	0	21112
Cc1nc2cc(NC(=O)N3CCN(c4ccccn4)CC3)ccc2o1	0	0	0	0	0
Cc1ccc(C(=O)Oc2coc(CSc3nnc(NC(=O)C4CC4)s3)cc2=O)cc1	0	0	0	30	0
COc1ccc(C2=Nn3c(nnc3-c3cccnc3)SC2)cc1	0	0	0	0	0
Cc1ccc(CNC(=O)CSc2nc3ccsc3c(=O)n2NC(=O)c2ccccc2)cc1	0	0	0	0	23505
CCCC(=O)NC(c1ccc(OC)c(OC)c1)c1c(O)ccc2ccccc12 (configuration not stated)	0	0	0	?	23446
COC(=O)c1cccc(S(=O)(=O)N(Cc2ccco2)Cc2cc3ccc(OC)cc3[nH]c2=O)c1	0	0	0	0	24753
O=C(Cc1cccs1)Nc1ccc(NC(=O)c2ccco2)cc1	?	0	?	?	?
COc1ccc(CCNC(=O)c2cnn(-c3ccc(C)c(C)c3)c2NC(=O)c2ccco2)cc1OC	0	0	0	?	22833
O=C(N/N=C/c1ccsc1)c1cc(-c2cccs2)nc2ccccc12	0	0	0	0	0
FC(F)(F)c1cc(-c2ccco2)nc(-n2nc(C(F)(F)F)cc2C2CC2)n1	0	0	0	0	20606
CCN1CCN(C(c2cccs2)C(C)NC(=O)CC(C)C)CC1 (configuration not stated)	0	0	0	0	0
COc1ccc(OCC(O)Cn2c(=N)n(Cc3ccccc3)c3ccccc32)cc1 (configuration not stated)	0	0	0	0	0
CCc1ccc(C2=NN(c3ccc(S(N)(=O)=O)cc3)C(c3ccc(F)cc3)C2)cc1 (configuration not stated)	0	0	0	0	0
O=c1[nH]cnc2c1cnn2Cc1ccccc1	0	0	0	?	21532
CCCCCCSc1ccc([C@@H]2[C@H]3C(=O)N(CC)C(=O)[C@H]3[C@]3(C(=O)OC)CCCN23)cc1	0	-	0	0	0
COc1ccc(OC)c(C2=Nn3c(nnc3-c3ccco3)SC2)c1	0	0	0	0	0
CCc1ccc(C2=CC(c3cc(Br)ccc3F)n3ncnc3N2)cc1 (configuration not stated)	0	0	0	0	0
CCOC(=O)C1(C)CCN1C(=O)c1cc(C)n(C(C)(C)C)n1 (configuration not stated)	0	-	0	0	0
CCOC(=O)c1c(/N=C/c2c(O)n(-c3ccccc3F)c(=S)[nH]c2=O)sc2c1CCCC2	56	0	0	57	0
SMILES	Anthrax LF inh2	3CLpro inhibitor	BoNT-F LC inh	BoNT-A LC inh2	Bead autofluor
COC(=O)c1ccc(NC(=O)Cn2c(-c3nonc3N)nc3ccccc32)cc1	0	0	0	0	0
CCOC(=O)N1CCN(C(=O)c2cnn3c(C)c(Cc4ccc(C)cc4)c(C)nc23)CC1	0	0	0	?	23293
Cc1cccc(C)c1NC(=O)CSc1nnc(-c2ccco2)n1N	0	0	0	0	21789
O=C(COc1ccc(Br)cc1CO)Nc1ccc(S(=O)(=O)N2CCCCC2)cc1	0	-	0	0	0
Nc1nc(Cl)nc2c1ncn2C1CCC(CO)O1 (configuration not stated)	0	-	0	0	0
Cn1ccc2c(-c3ccc(C(N)=O)cc3)cc3c(c21)C1CCC3O1 (configuration not stated)	0	-	0	0	0
Cc1ccc(S(=O)(=O)NCc2nnc(SCC(=O)Nc3cccc(C)c3C)n2C)cc1	0	0	0	0	21005
CCOC(=O)c1cnc(Nc2nc3ccccc3o2)nc1CN1CCN(c2ccccc2)CC1	-	0	-	-	-
CCCCCCCCCCCCCCCC(=O)NCCc1c[nH]c2ccccc12	0	0	0	0	0
Cc1ccc(N2C(N)=C(C#N)C3(C(=O)N(C)c4ccccc43)C3=C2CC(C)(C)CC3=O)cc1Cl (configuration not stated)	0	0	0	0	0
CCOc1ccc(C(=O)N(CN2CCCC2=O)c2ccccc2)cc1	0	0	0	?	19439
COc1cc(NC(=O)c2ccc(Cl)cc2)c(OC)cc1Cl	0	0	0	0	0

Compound activity deposited in PubChem by several laboratories.
